Screening results: PubChem BioAssay, several laboratories
Calb FLC: C. albicans growth modulation with fluconazole; C. albicans CaCi-2 (fluconazole-resistant clinical isolate) + fluconazole, Alamar Blue growth, 48 h; growth inhibition, % (concentration not given with the values); 300,000 compounds, 0.57% hits;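 active = growth inhibition above about 58% in most replicates, limit read from the data, passing the limit was not always enough; inconclusive = exactly half the replicates above a set limit; inactive = most replicates below a set limit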;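 note: all wells also contain fluconazole at 8 µg/ml as a sub-toxic cotreatment; 0% = median of DMSO wells and 100% = median of geldanamycin control wells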
PP5 primary: blocks human protein phosphatase 5 activity. P53041. purified PP5c, OMFP substrate fluorescence. inhibition, % at 6.7 µM. 320,000 compounds, 0.18% hits;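 active = inhibition above the campaign's mean inhibition across all tested compounds plus 3 SD, cut at about 9.5% in these data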;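 note: 0% = DMSO only and 100% = 100 µM cantharidin control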
PP1 counter: PP1-alpha (human) inhibition in PP5 counter-screen. P62136. purified PP1alpha, OMFP fluorescence. inhibition, % at 6.7 µM. 320,000 compounds, 0.9% hits;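 active = inhibition above the mean inhibition of all tested compounds plus 3 SD, computed separately for each screening campaign, cut at about 15% in these data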
Target sequence (P62136 whole entry, looked up): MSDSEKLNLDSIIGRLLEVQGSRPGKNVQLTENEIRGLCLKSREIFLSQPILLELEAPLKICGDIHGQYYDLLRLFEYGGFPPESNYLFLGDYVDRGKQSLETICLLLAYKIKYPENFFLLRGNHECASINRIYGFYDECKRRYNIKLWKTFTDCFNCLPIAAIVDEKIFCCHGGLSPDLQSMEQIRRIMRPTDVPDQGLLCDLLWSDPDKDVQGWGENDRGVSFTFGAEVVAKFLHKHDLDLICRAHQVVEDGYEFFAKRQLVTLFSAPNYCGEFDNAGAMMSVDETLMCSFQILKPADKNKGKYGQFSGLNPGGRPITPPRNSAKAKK
Beta cell apopt: beta cell apoptosis inhibition | INS-1E cytokine-induced death, ATP luminescence, 48 h; percent of positive-control rescue, neutral wells zero | protection from apoptosis, % (no concentration beside the values) | 300,000 compounds, 0.8% hits;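 active = Every replicate reaches about 75%, or at least half do and their mean reaches it too, limit read from the data; inconclusive = At least half of replicates reach the limit but their mean does not; inactive = Under half of replicates reach the limit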;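 note: 0% = cytokine-treated negative control wells and 100% = positive control rescue; higher means more ATP so stronger rescue from cytokine killing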
CSC inhib: cancer stem cell inhibition; cancer stem cell-like cells viability, luminescence; inhibition, % at 7.5 µM; 300,000 compounds, 1.1% hits; in the data active = inhibition above about 75%; inconclusive = no clear call, values can overlap the other calls; tested in HMLE shEcad cells
Mdm2 MdmX PPI: disrupts the human Mdm2-MdmX interaction; AID 485346; inhibition, % at 8 µM; 330,000 compounds, 3% hits; O15151+Q00987; SaOS-2 split-luciferase Mdm2/MdmX complementation, luminescence;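 active = inhibition of at least 50% at 8 µM in the primary screen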
Mdm2 MdmX conf: confirmation of human Mdm2/MdmX interaction inhibitors; shares compounds with Mdm2 MdmX PPI; Mdm2-MdmX binding, luminescent assay; inhibition, % at 8 µM; 10,000 compounds, 55% hits; in the data active = inhibition above about 40%
Full FLuc ctr: inhibits full-length luciferase, flagging false Mdm2/MdmX hits. SaOS-2 full-length luciferase counterscreen, luminescence. AID 504607. 6,200 compounds, 77% hits. inhibition, % at 8 µM. shares compounds with Mdm2 MdmX PPI;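 active = mean inhibition at 8 µM reaching about 37%, which flags the compound as non-specific, limit read from the data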;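 note: p53-null SaOS-2 cells with luciferase driven by a doxycycline-inducible promoter; compound on cells about two nights before reading with doxycycline added after day one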
The depositor's hits bear a star; ? = inconclusive; . = no result given. Only some compounds are listed: those with a hit (about 4.9% of all), similar ones and a draw of the others.

SMILES	Calb FLC	PP5 primary	PP1 counter	Beta cell apopt	CSC inhib	Mdm2 MdmX PPI	Mdm2 MdmX conf	Full FLuc ctr
COC(=O)C1=C(C)N(Cc2ccccc2)C(=NCCc2ccccn2)N[C@H]1c1cccc(C(F)(F)F)c1	.	.	.	1.6	4.5	80.9*	51.1*	59.2*
O=c1c2cc(Br)ccc2nc(-c2cccc(C(F)(F)F)c2)n1O	90.3*	2.9	14.4	7.4	13.9	55.5*	42.1*	29.9
O=C(NCCCN1CCCC1)Nc1ccccc1[N+](=O)[O-]	-7.5	-1.0	0.9	-5.0	6.4	13.4	.	.
Brc1cccc(-c2nnc(SCc3ccon3)n2-c2ccccc2)c1	25.0	-0.4	-2.5	0.6	-13.6	5.5	.	.
O=[N+]([O-])c1ccc(/C=N/n2cnc3ccccc32)s1	?	1.8	0.4	112.0*	99.7*	70.2*	59.5*	9.6
CCOc1ccc(NC(=O)C2CCN(S(=O)(=O)c3ccc4c(c3)NC(=O)C(C)S4)CC2)cc1 (stereo not drawn)	-3.5	2.5	-1.7	5.7	-15.3	32.0	.	.
N#Cc1c(Cl)c(Cl)c2nnc(-c3ccc(Br)cc3)n2c1Cl	-8.9	4.1	2.7	-2.7	3.1	13.4	.	.
N#Cc1ccc(/C=C\c2nccc3c2[nH]c2ccccc23)cc1	-3.9	1.1	0.4	6.3	45.7	51.5*	34.6	.
COc1cc(C(=O)Nc2ccc3c(c2)ncn3C)cc(OC)c1OC	12.4	5.4	-1.7	31.9	54.1	55.1*	55.3*	58.3*
Oc1c(N=NC(=S)Nc2ccccc2F)c2ccccc2n1Cc1ccc(Cl)cc1	7.1	-0.9	0.5	38.4	27.2	53.5*	46.0*	68.5*
FC(F)(F)Sc1ccc(NC(=S)NCc2ccccc2)cc1	-34.9	2.3	2.0	17.7	54.2	79.0*	-1.9	.
COc1ccc2cc1Oc1ccc(cc1)C[C@H]1c3cc(c(OC)cc3CCN1C)Oc1c(OC)c(OC)cc3c1[C@H](C2)N(C)CC3	.	2.8	-0.2	5.3	-6.0	100.4*	99.5*	51.5*
COc1ccc(C(=O)ON=C2CCN(c3ccc([N+](=O)[O-])cc3)CC2)cc1	0.4	4.4	-2.1	-0.8	20.8	-12.7	.	.
O=C(NN1CCOCC1)c1ccc(S(=O)(=O)N2CCCCC2)cc1	4.0	-0.2	-3.1	-7.3	-19.4	26.3	.	.
COc1ccc(Cc2nnc(SCc3ccc([N+](=O)[O-])cc3)o2)cc1	13.1	0.4	-3.6	-18.2	8.2	60.2*	61.2*	28.9
O=C(C[C@H]1C[C@H](C(=O)N2CCOCC2)[C@@]2(CCC3CCCC3)c3[nH]c4cc(-c5ccco5)ccc4c3CCN2C1=O)NCCC1=CCCCC1	.	.	.	.	.	42.3	.	.
Cc1c(Cl)sn(-c2ccc(Cl)cc2)c1=O	.	.	.	.	.	95.7*	99.3*	51.5*
CC1=CCC2C(=O)N(c3ccc(OC(=O)c4ccco4)cc3)C(=O)C2C1 (stereo not drawn)	-3.6	-2.2	0.2	-1.0	-6.0	-1.7	.	.
CC(C)COP(=O)(OCC(C)C)C(O)c1ccc(N(C)C)cc1 (stereo not drawn)	-8.7	5.0	-3.6	.	.	25.3	.	.
CCN(CC)C(=O)C(=O)c1cccn1-c1cccc(OC)c1C#N	25.4	-0.2	-3.3	-2.0	-11.1	-8.0	.	.
CCOC(=O)C1CCN(S(=O)(=O)c2c(Cl)ccc3nonc23)CC1	1.0	5.1	-4.5	47.7	1.8	100.4*	97.7*	0.8
O=C(Cc1ccc(Cl)cc1)Nc1cccc(C(=O)Nc2ccccc2C(=O)O)c1	-1.5	3.8	7.0	-7.5	-0.4	3.8	.	.
CC(=O)Nc1nonc1-c1nc2ccccc2n1CCC(C)C	-1.8	0.7	0.2	3.1	-7.2	55.7*	49.7*	44.8*
CC(=O)Nc1ccccc1C(=O)C(=O)NCCc1ccccc1	0.6	-0.6	-7.8	-0.7	-1.7	-9.9	.	.
c1ccc(Cn2c(CNc3nc4ccccc4n3CCN3CCCCC3)nc3ccccc32)cc1	1.9	4.6	4.0	0.4	16.9	56.7*	14.8	.
SMILES	Calb FLC	PP5 primary	PP1 counter	Beta cell apopt	CSC inhib	Mdm2 MdmX PPI	Mdm2 MdmX conf	Full FLuc ctr
COc1cccc(/C=N/Nc2nc(Nc3ccc([N+](=O)[O-])cc3)nc(N3CCCC3)n2)c1O	72.1*	5.5	15.5*	59.9	.	96.1*	89.4*	39.1*
CC1(C)CC(=O)C2=C(C1)N1C(=C(C#N)C2c2ccc(Cl)cc2)N=C(N)c2ccccc21 (stereo not drawn)	64.2	2.8	-2.9	-3.8	23.4	55.5*	-0.4	.
CC(C)(C)c1ccc(C(=O)Nc2ccc(CN3CCS(=O)(=O)CC3)cc2)cc1	8.5	1.5	6.1	2.0	6.2	-0.2	.	.
CN1C(=O)C(=O)/C(=C(/O)c2ccc(Br)cc2)C1c1ccc(F)cc1 (stereo not drawn)	-0.8	-1.2	2.2	-1.8	0.0	-30.7	.	.
O=C(NC(=S)NNC(=O)c1ccccc1O)c1cccs1	16.4	1.9	3.8	5.4	.	31.6	.	.
CCOC(=O)c1c(NC(=O)C(NCCN(C)C)c2ccccc2)sc2c1CCCC2 (stereo not drawn)	-15.2	-2.0	2.9	23.8	27.4	94.2*	37.1	68.6*
O=C(CN1c2ccccc2Sc2ccccc21)NNC(=S)Nc1ccc(Cl)cc1Cl	-5.2	-0.7	20.2*	17.9	?	66.2*	6.5	.
Cc1c(N=NC2=C(O)CC(C)(C)CC2=O)cc2c(c1[N+](=O)[O-])C(C)(C)CC2(C)C	-5.4	-2.6	-1.9	0.6	10.6	69.7*	20.9	.
CCCCNC1C(CC)C(CCC)C(C#N)(C#N)C1(C#N)C#N (stereo not drawn)	-4.5	-0.2	0.9	-13.8	-0.1	60.5*	30.9	55.9*
C/C(=N\NC(=O)c1ccc(F)cc1)c1ccccn1	-10.4	-3.0	-3.2	110.9*	104.3*	97.3*	60.0*	58.2*
CC1=C(C(=O)NC2CCCc3c2cnn3-c2cccc(C)c2C)OCCO1 (stereo not drawn)	-1.4	5.2	-7.2	70.9	14.2	8.6	.	.
CCOc1ccc(N(CC(=O)NCCSCc2ccccc2)S(C)(=O)=O)cc1	-0.2	-0.9	1.1	-3.0	-10.0	-1.8	.	.
CCn1c(=O)cc(SCC(=O)Nc2cc(OC)c(OC)c(OC)c2)c2ccccc21	2.5	0.1	2.8	-4.0	8.0	52.5*	18.8	.
CC(=O)c1cccc(NC(=S)N2CCN(CCN3C(=O)c4cccc5cccc(c45)C3=O)CC2)c1	-17.0	-0.2	-3.9	48.1	4.0	65.5*	-29.2	.
